# From PubChem BioAssay (NCI)
# About 79,000 compounds went through this panel and 15% of them were active in at least one assay; those are over-represented in the sample as a whole. A number with no mark means an inactive call. The source made the active and inactive calls. Rule as the data show it: active = growth inhibition above about 70%; inactive = the rest.
# Key:
# [1] = NCI Yeast Anticancer Drug Screen. Data for the rad52 strain (AID 147);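 also: 0% = growth of vehicle-treated control cultures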; settings: S. cerevisiae rad52 mutant growth inhibition, stronger effect = higher value
# Procedure, shortened: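 Screen used a yeast mutant impaired in DNA repair. After compound exposure, growth was measured. Values reflect inhibition compared with vehicle-treated cells.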
# [2] = NCI Yeast Anticancer Drug Screen. Data for the wt1 strain (AID 149);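 also: 0% = growth of vehicle-treated wt1 cultures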; settings: S. cerevisiae wt1 strain (SPY 50644) growth inhibition, stronger effect = higher value
# Procedure, shortened: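 Compounds are added to wt1 yeast cultures. Growth is then measured. Inhibition is expressed relative to vehicle-treated controls.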
# [3] = NCI Yeast Anticancer Drug Screen. Data for the rad50EPP+ strain (AID 151);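 also: 0% = growth of vehicle-treated control cultures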; settings: S. cerevisiae rad50 mutant strain, stronger effect = higher value
# Procedure, shortened: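 Exposing the rad50EPP+ strain to each compound, growth was compared with vehicle-only cultures to give inhibition.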
# [4] = NCI Yeast Anticancer Drug Screen. Data for the mgt1 strain (AID 153); settings: S. cerevisiae mgt1 mutant growth inhibition, stronger effect = higher value
# Procedure, shortened: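 Genetically defined yeast (mgt1) treated with compound; inhibition of growth expressed against vehicle-treated controls.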
# [5] = NCI Yeast Anticancer Drug Screen. Data for the rad50 strain (AID 155);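 also: 0% = growth of vehicle-only cultures of the same strain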; settings: S. cerevisiae rad50 strain growth inhibition, stronger effect = higher value
# Procedure, shortened: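 Inhibition values express reduced yeast growth in compound-treated cultures relative to vehicle-treated controls.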
# [6] = NCI Yeast Anticancer Drug Screen. Data for the mec2-1 strain (AID 157); settings: S. cerevisiae mec2-1 strain, stronger effect = higher value
# Procedure, shortened: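 Readout is yeast growth inhibition, normalised to vehicle-treated controls, in the mec2-1 strain exposed to compound.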
# [7] = NCI Yeast Anticancer Drug Screen. Data for the rad14 strain (AID 159);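 also: 0% = growth of vehicle-treated control cultures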; settings: S. cerevisiae rad14 strain growth inhibition, stronger effect = higher value
# Procedure, shortened: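 A mutant yeast strain defective in DNA damage repair is treated with compound; inhibition of its growth is scored against untreated, vehicle-exposed cultures.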
# [8] = NCI Yeast Anticancer Drug Screen. Data for the sgs1 mgt1 strain (AID 161);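 also: 0% = growth of cultures given vehicle only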; settings: S. cerevisiae sgs1 mgt1 strain, stronger effect = higher value
# Procedure, shortened: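 Percent growth inhibition was derived by comparing compound-exposed mutant yeast with vehicle-exposed cultures. The strain carries alterations in DNA damage repair.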
# [9] = NCI Yeast Anticancer Drug Screen. Data for the CLN2oe strain (AID 163);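 also: 0% = growth of vehicle-only control cultures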; settings: S. cerevisiae CLN2oe strain, stronger effect = higher value
# Procedure, shortened: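 Values reflect how much compound exposure reduced yeast growth, referenced to vehicle-exposed cells. Assay organism is a strain with a defined genetic change affecting cell-cycle control.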
# [10] = NCI Yeast Anticancer Drug Screen. Data for the cln2 rad14 strain (AID 165);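 also: 0% = growth equal to vehicle treated cultures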; settings: S. cerevisiae cln2 rad14 strain, stronger effect = higher value
# Procedure, shortened: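 Relative to vehicle controls, growth inhibition of compound-treated cln2 rad14 yeast was recorded.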
# [11] = NCI Yeast Anticancer Drug Screen. Data for the bub3 strain (AID 167); settings: S. cerevisiae bub3 mutant strain, stronger effect = higher value
# Procedure, shortened: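 Steps: expose the mutant yeast strain to compound; grow alongside vehicle-treated cultures; measure growth; express inhibition against the vehicle cultures.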
# [12] = NCI Yeast Anticancer Drug Screen. Data for the wt2 strain (AID 169);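 also: 0% = growth of vehicle-treated yeast cultures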; settings: S. cerevisiae wt2 strain growth inhibition, stronger effect = higher value
# Procedure, shortened: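 Values express reduction in yeast growth under compound treatment, referenced to vehicle-treated cells.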
# [13] = NCI Yeast Anticancer Drug Screen. Data for the mlh1 strain (AID 171);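 also: 0% = growth of vehicle-treated control cultures of the same strain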; settings: S. cerevisiae mlh1 strain growth inhibition, stronger effect = higher value
# Procedure, shortened: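 Steps: expose the defined-mutant yeast strain to compound; expose a parallel culture to vehicle; measure growth; express compound effect as inhibition relative to the vehicle culture.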
# [14] = NCI Yeast Anticancer Drug Screen. Data for the sgs1 strain (AID 173);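 also: 0% = growth of vehicle-only control cultures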; settings: S. cerevisiae sgs1 mutant, stronger effect = higher value
# Procedure, shortened: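 Treat defined-mutant yeast with compound; measure growth; calculate inhibition relative to vehicle-treated cells.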
# [15] = NCI Yeast Anticancer Drug Screen. Data for the rad18 strain (AID 177); settings: S. cerevisiae rad18 mutant growth inhibition, stronger effect = higher value
# Procedure, shortened: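 A genetically defined yeast mutant impaired in DNA damage repair was treated with test compounds, then its growth was measured against cultures receiving vehicle alone.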
# [16] = at 5.0 µM (retest, dose inferred, filed as 0.5)
# [17] = at 50.0 µM (retest, dose inferred, filed as 5.0)
compound,measurement,setting,value
COc1cccc2c1C(=O)c1c(O)c3c(c(O)c1C2=O)C[C@@](O)(C(C)=O)C[C@@H]3OC1CC(OC(C)=O)C(OC(C)=O)C(C)O1 (stereo not given in full),growth inhibition,[1]; at 1.2 µM,-12%
same,growth inhibition,[1]; at 3.7 µM,-7%
same,growth inhibition,[1]; at 11.0 µM,37%
same,growth inhibition,[1]; at 33.0 µM,48%
same,growth inhibition,[1]; at 100.0 µM,40%
same,growth inhibition,[2]; at 1.2 µM,-26%
same,growth inhibition,[2]; at 3.7 µM,-43%
same,growth inhibition,[2]; at 11.0 µM,-46%
same,growth inhibition,[2]; at 33.0 µM,-24%
same,growth inhibition,[2]; at 100.0 µM,-28%
same,growth inhibition,[3]; at 1.2 µM,-11%
same,growth inhibition,[3]; at 3.7 µM,-16%
same,growth inhibition,[3]; at 11.0 µM,-7%
same,growth inhibition,[3]; at 33.0 µM,7%
same,growth inhibition,[3]; at 100.0 µM,36%
same,growth inhibition,[4]; at 1.2 µM,-41%
same,growth inhibition,[4]; at 3.7 µM,-51%
same,growth inhibition,[4]; at 11.0 µM,-33%
same,growth inhibition,[4]; at 33.0 µM,-22%
same,growth inhibition,[4]; at 100.0 µM,-11%
same,growth inhibition,[5]; at 1.2 µM,-40%
same,growth inhibition,[5]; at 3.7 µM,-11%
same,growth inhibition,[5]; [16],22%
same,growth inhibition,[5]; at 11.0 µM,39%
same,growth inhibition,[5]; at 33.0 µM,51%
same,growth inhibition,[5]; [17],76% (active)
same,growth inhibition,[5]; at 50.0 µM,56.2%
same,growth inhibition,[5]; at 100.0 µM,47%
same,growth inhibition,[6]; at 1.2 µM,-64%
same,growth inhibition,[6]; at 3.7 µM,-46%
same,growth inhibition,[6]; [16],13%
same,growth inhibition,[6]; at 11.0 µM,-34%
same,growth inhibition,[6]; at 33.0 µM,-25%
same,growth inhibition,[6]; [17],41%
same,growth inhibition,[6]; at 50.0 µM,60%
same,growth inhibition,[6]; at 100.0 µM,1%
same,growth inhibition,[7]; at 1.2 µM,-35%
same,growth inhibition,[7]; at 3.7 µM,-3%
same,growth inhibition,[7]; at 11.0 µM,-6%
same,growth inhibition,[7]; at 33.0 µM,10%
same,growth inhibition,[7]; at 100.0 µM,29%
same,growth inhibition,[8]; [16],98% (active)
same,growth inhibition,[8]; [17],96% (active)
same,growth inhibition,[8]; at 50.0 µM,77% (active)
same,growth inhibition,[9]; at 1.2 µM,3%
same,growth inhibition,[9]; at 3.7 µM,-2%
same,growth inhibition,[9]; at 11.0 µM,12%
same,growth inhibition,[9]; at 33.0 µM,11%
same,growth inhibition,[9]; at 100.0 µM,19%
same,growth inhibition,[10]; [16],96% (active)
same,growth inhibition,[10]; [17],97% (active)
same,growth inhibition,[10]; at 50.0 µM,17.3%
same,growth inhibition,[11]; at 1.2 µM,-54%
same,growth inhibition,[11]; at 3.7 µM,-38%
same,growth inhibition,[11]; [16],98% (active)
same,growth inhibition,[11]; at 11.0 µM,-50%
same,growth inhibition,[11]; at 33.0 µM,-35%
same,growth inhibition,[11]; [17],97% (active)
same,growth inhibition,[11]; at 50.0 µM,75.7% (active)
same,growth inhibition,[11]; at 100.0 µM,-4%
same,growth inhibition,[12]; at 1.2 µM,-23%
same,growth inhibition,[12]; at 3.7 µM,-18%
same,growth inhibition,[12]; at 11.0 µM,-2%
same,growth inhibition,[12]; at 33.0 µM,0%
same,growth inhibition,[12]; at 100.0 µM,12%
same,growth inhibition,[13]; at 1.2 µM,-41%
same,growth inhibition,[13]; at 3.7 µM,-37%
same,growth inhibition,[13]; at 11.0 µM,-30%
same,growth inhibition,[13]; at 33.0 µM,-8%
same,growth inhibition,[13]; at 100.0 µM,18%
same,growth inhibition,[14]; at 1.2 µM,-17%
same,growth inhibition,[14]; at 3.7 µM,-23%
same,growth inhibition,[14]; at 11.0 µM,-14%
same,growth inhibition,[14]; at 33.0 µM,-3%
same,growth inhibition,[14]; at 100.0 µM,-9%
same,growth inhibition,[15]; at 1.2 µM,-28%
same,growth inhibition,[15]; at 3.7 µM,-29%
same,growth inhibition,[15]; at 11.0 µM,-16%
same,growth inhibition,[15]; at 33.0 µM,-5%
same,growth inhibition,[15]; at 100.0 µM,-1%
COc1ccc(NC(=O)CC2SC(=Nc3ccccc3C)NC2=O)c([N+](=O)[O-])c1 (stereo not given),growth inhibition,[1]; at 1.2 µM,0%
same,growth inhibition,[1]; at 3.7 µM,-2%
same,growth inhibition,[1]; at 11.0 µM,2%
same,growth inhibition,[1]; at 33.0 µM,13%
same,growth inhibition,[1]; at 100.0 µM,75% (active)
same,growth inhibition,[2]; at 1.2 µM,-1%
same,growth inhibition,[2]; at 3.7 µM,-1%
same,growth inhibition,[2]; at 11.0 µM,1%
same,growth inhibition,[2]; at 33.0 µM,10%
same,growth inhibition,[2]; at 100.0 µM,36%
same,growth inhibition,[3]; at 1.2 µM,-2%
same,growth inhibition,[3]; at 3.7 µM,-2%
same,growth inhibition,[3]; at 11.0 µM,1%
same,growth inhibition,[3]; at 33.0 µM,28%
same,growth inhibition,[3]; at 100.0 µM,80% (active)
same,growth inhibition,[4]; at 1.2 µM,-2%
same,growth inhibition,[4]; at 3.7 µM,1%
same,growth inhibition,[4]; at 11.0 µM,1%
same,growth inhibition,[4]; at 33.0 µM,12%
same,growth inhibition,[4]; at 100.0 µM,99% (active)
same,growth inhibition,[5]; at 1.2 µM,1%
same,growth inhibition,[5]; at 3.7 µM,-44%
same,growth inhibition,[5]; [16],0%
same,growth inhibition,[5]; at 11.0 µM,26%
same,growth inhibition,[5]; at 33.0 µM,18%
same,growth inhibition,[5]; [17],69%
same,growth inhibition,[5]; at 50.0 µM,56.7%
same,growth inhibition,[5]; at 100.0 µM,98% (active)
same,growth inhibition,[6]; at 1.2 µM,1%
same,growth inhibition,[6]; at 3.7 µM,1%
